# Reference: PubChem BioAssay AID1851 (National Center for Advancing Translational Sciences (NCATS), 2009)
# Where “and” joins values, the source holds several entries; their conditions need not be identical. Equal entries are not always repeated. In all, about 16,000 compounds went through this assay and about 5,100 (32%) were called active. Inconclusive results (about 25%) are left out. This is one part of the list. Values without a mark were called inactive. Calls come from the whole dose curve; as a rule, active = well fitted curve in the direction sought with a large enough effect; inconclusive = small, poorly fitted or top-dose-only effect, or effect the other way; inactive = no such curve, though single readings can be large or run the other way.
# Target: Cytochrome P450 3A4 (Homo sapiens) (UniProt P08684)
# Assay: Cytochrome panel assay with activity outcomes
# Conditions: recombinant CYP, pro-luciferin dealkylation, luminescence, p450-cyp3a4; series mostly up to 57.1 µM
# % is set by controls: 0 for no effect and ±100 for the full control effect.
# Chain of Cytochrome P450 3A4 (Homo sapiens) (P08684 whole entry, looked up): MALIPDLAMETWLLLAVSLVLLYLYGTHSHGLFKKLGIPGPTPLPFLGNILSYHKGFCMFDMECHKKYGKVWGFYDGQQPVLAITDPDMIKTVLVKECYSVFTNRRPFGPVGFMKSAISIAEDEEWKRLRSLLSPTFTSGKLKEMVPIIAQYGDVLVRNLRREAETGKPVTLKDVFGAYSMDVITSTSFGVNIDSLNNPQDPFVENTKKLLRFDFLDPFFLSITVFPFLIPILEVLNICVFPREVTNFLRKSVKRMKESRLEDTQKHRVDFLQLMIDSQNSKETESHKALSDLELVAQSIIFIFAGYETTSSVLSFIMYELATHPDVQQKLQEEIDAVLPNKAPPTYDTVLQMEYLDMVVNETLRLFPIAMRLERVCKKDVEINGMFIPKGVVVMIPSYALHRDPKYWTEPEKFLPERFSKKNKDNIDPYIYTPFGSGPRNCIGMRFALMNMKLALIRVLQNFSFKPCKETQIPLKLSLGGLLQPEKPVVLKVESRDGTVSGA
Structure (SMILES),"activity, negative = inhibition",AC50
Cc1cccc(C(=O)NC2CCN(C(=O)N3CCOCC3)CC2)c1,,inactive
CN(C)CCNC(=O)c1cc(Br)ccc1Cl,,inactive
CCCOc1ccccc1C1CC(=O)NC(C)=C1C(=O)OCC(C)C (stereo not given),,28.2 µM (active)
COc1ccc(NC(=O)N2CC3(CCN(C(=O)c4c(C)noc4C)CC3)C2)cc1,,inactive
COc1cccc(Cn2c(=O)c(-c3cn(C)c4ccccc34)nc3cnc(N4CCOCC4)nc32)c1,,inactive
CCOC(=O)/C(=C/Nc1ccccc1)[N+](=O)[O-],,inactive
CCNc1ncc2nc(-c3ccc(Cl)cc3)c(=O)n(C[C@H]3CCCO3)c2n1,,inactive
CC(=O)O[C@]12CC[N@+]3(C)CCCC[C@@H]3[C-]1Nc1ccccc12,0.352% [at 11.4 µM],
CN(C)CCCN1c2ccccc2Sc2cnccc21,,1.58 µM (active)
CC(C)Cn1c(=O)n(C)c(=O)c2[nH]cnc21,,3.98 µM (active)
COc1ccc(-n2c(CNC(=O)c3cc(OC)c(OC)c(OC)c3)n[nH]c2=S)cc1,,7.94 µM (active)
O=C(O)[C@H]1CN[C@H](C(=O)O)C1,,inactive
CCCC1C(=O)N(c2ccccc2)C1c1ccccc1 (stereo not given),1.96% [at 2.29 µM],
Cn1c(=O)c2c(ncn2CC(COCc2ccccc2Cl)OCc2ccccc2Cl)n(C)c1=O (stereo not given),,7.94 µM (active)
CCCC[C@H](CC)CN1CN(C[C@@H](CC)CCCC)CC(C)(N)C1,-17.4% [at 25.6 µM],
Cc1c(C(=O)O)oc2ccc(S(=O)(=O)NCc3ccc4c(c3)OCO4)cc12,,15.8 µM (active)
Cc1cccc(C)c1NC(=O)Nc1ccc(S(N)(=O)=O)cc1,-9.51% [at 11.4 µM],
COCCNC(=O)CSc1ncnc2sccc12,0.766% [at 2.29 µM],
CCc1noc(C)c1C(=O)Nc1nc(-c2cc(C)ccc2C)c(C)s1,,3.55 µM (active)
CC(C)NC[C@@H](O)COc1ccc(COCCOC(C)C)cc1,,inactive
Cc1cc(/C=C(/C#N)C(=O)Nc2ccccc2)c(C)n1-c1cccnc1,,inactive
Cc1ccsc1/C=N/Nc1nc(Cl)c(Cl)cc1Cl,-21% [at 2.29 µM],
CO[C@H]1COC(=O)C/C=C\[C@H](C)COC(=O)[C@@H](C)NC(=O)C/C=C\[C@@H]1C,-29.4% [at 11.4 µM],
CC(C)NC[C@H](O)COc1cccc2ccccc12,,inactive
CC1(C)S[C@@H]2[C@H](NC(=O)[C@H](C(=O)O)c3ccsc3)C(=O)N2[C@H]1C(=O)O,,inactive

Structure (SMILES),"activity, negative = inhibition",AC50
O=C(NCCc1ccccc1)c1noc2c1CCc1ccccc1-2,-2.2% [at 2.29 µM],
CC(C)c1cc(C(F)(F)F)nc(NNc2nc(C(C)C)cc(C(F)(F)F)n2)n1,,3.16 µM (active)
Cc1ccc(OCC(=O)N2CCN(c3ccc([N+](=O)[O-])c(N4CCOCC4)c3)CC2)cc1,,7.08 µM (active)
CCCCCn1c(SCc2ccncc2)nc2cc(C(=O)NCc3ccco3)ccc2c1=O,,0.794 µM (active)
CC(C)=CCc1c2c(c3occ(-c4ccc(O)c(O)c4)c(=O)c3c1O)C=CC(C)(C)O2,0.0575% [at 11.4 µM],
CCCCN(C)CCCNC(=O)CS(=O)Cc1nc(-c2ccc(OC)c(OC)c2)oc1C (stereo not given),,14.1 µM (active)
CN1CCN(CN2C(=O)C3C4C=CC(C3C2=O)C2C3C(=O)N(CN5CCN(C)CC5)C(=O)C3C42)CC1 (stereo not given),-12.9% [at 11.4 µM],
Cc1nc2sccn2c(=O)c1Cl,,inactive
CC(/C=N/NC(=O)c1cccc([N+](=O)[O-])c1)=C\c1ccccc1,,inactive
Oc1ccc2ccccc2c1/C=C\c1ccc2c(Br)cc(Br)c(O)c2n1,-13.3% [at 11.4 µM],
COc1cc2c(C(=O)N3CCN(C)CC3)c(C)n(-c3ccccc3)c2cc1Br,,1.12 µM (active)
CC(=O)N[C@@H]1CONC1=O,-3.29% [at 11.4 µM],
CCN(C(=O)c1cnc(N2CCN(c3ncccn3)CC2)c2ccccc12)c1cccc(Cl)c1,,6.31 µM (active)
O=C(O)Cc1ccc2c(c1)N(S(=O)(=O)c1cccc(C(F)(F)F)c1)CC(C(=O)O)O2 (stereo not given),-7.46% [at 2.29 µM],
C/C(=N\NC(=O)c1cccc(F)c1)c1ccc(Br)s1,,inactive
O=C(NCc1ccccc1)C12CN(Cc3ccccc3)CC1C(c1cccc([N+](=O)[O-])c1)=NO2 (stereo not given),,7.08 µM (active)
Cc1ccc(NCC(=O)N/N=C/c2ccc(OC(=O)c3ccco3)cc2)cc1,,17.8 µM (active)
CCOC(=O)N/N=C1/C[C@@H](O)[C@@H](O)[C@@H]2[C@@H]3C(=O)N(CC)C(=O)[C@H]3CC[C@H]12,-6.5% [at 11.4 µM],
C(=N/Nc1nnc2c(n1)[nH]c1ccccc12)/c1cccnc1,,3.98 µM (active)
COc1cccc(-c2csc(N3CCN(C(=S)Nc4ccccc4)CC3)n2)c1,,8.91 µM (active)
COC(=O)c1c(C)[nH]c(C)c1C(=O)c1ccccc1Cc1ccccc1,,1 µM (active)
COc1ccc(Cc2nc3ccc(S(=O)(=O)N4CCOCC4)cc3[nH]2)cc1OC,,12.6 µM (active)
CN(CCc1ccccn1)c1ccc2c(c1)C(=O)c1ccccc1-2,,3.16 µM (active)
CCOC(=O)Nc1nc(-c2ccccc2)c(C)s1,-11.6% [at 11.4 µM],
O=c1n(-c2ccccc2)c(=O)n2n1CC[C@H]1/C(=N\OC[C@@H](O)COCc3ccco3)[C@H]3O[C@@H]3[C@@H](O)[C@@H]12,-24.1% [at 11.4 µM] and -23% [at 11.4 µM],

Structure (SMILES),"activity, negative = inhibition",AC50
COCCNC(=O)[C@H](C)[C@H]1C[C@]1(C)[C@H](NC(=O)OCc1ccccc1)c1ccccc1,,3.16 µM (active)
CN(CC(=O)Nc1cccc2c1CCCC2)S(=O)(=O)c1ccc(Br)cc1,,8.91 µM (active)
Cc1cccc(N/C(N)=N/c2nc(C)cc(C)n2)c1,,inactive
O=S(=O)(c1ccccc1S(=O)(=O)N1CCCCC1)N1CCCCC1,,8.91 µM (active)
NC[C@@H]1O[C@H](O[C@@H]2[C@H](O[C@@H]3O[C@H](CO)[C@@H](COC[C@H]4O[C@@H](CN)[C@@H](O)[C@@H](O)[C@@H]4N)[C@@H]3O)[C@@H](O)[C@@H](N)C[C@H]2N)[C@@H](N)[C@H](O)[C@@H]1O,,inactive
COc1ccccc1/C=N/NC(=O)CC(=O)Nc1ccc(Cl)c(Cl)c1,,7.94 µM (active)
CC(C)c1cccc2nc3c(c([Si](C)(C)C(C)(C)C)c12)Cn1c-3cccc1=O,,12.6 µM (active)
Cc1cccc(-n2cnc(C(=O)NC3CCCCCC3)c2)n1,,14.1 µM (active)
COc1cccc(-c2nccc(NCc3cccc(C)c3)n2)c1,,3.98 µM (active)
Oc1ccc2ccccc2c1CN(Cc1c(O)ccc2ccccc12)C1CCCCC1,-12% [at 11.4 µM],
COC(=O)[C@H](CCSC)NC(=O)C/C=C\[C@@H](C)[C@@H](CO)OC,-14.3% [at 11.4 µM],
COc1ccccc1C(=O)N/C(=C/c1ccc(Br)cc1)C(=O)NCC(=O)O,,8.91 µM (active)
COc1cc(CNCCc2c[nH]c3ccccc23)ccc1OCc1ccccc1F,,7.08 µM (active)
CC12CCC(C(=O)Nc3ncc([N+](=O)[O-])s3)(OC1=O)C2(C)C (stereo not given),,15.8 µM (active)
C=CCSc1nc(NC)c2sccc2n1,,25.1 µM (active)
COc1nc(/C(N)=N/O)nc(N2CCCCC2)n1,,inactive
CCn1c(Cc2ccccc2)nnc1SCC(=O)NC(C)(C)C,,11.2 µM (active)
CCN(CC(=O)O)CC(=O)O,0.0109% [at 11.4 µM],
NNC(=O)Cc1cccnc1,,3.16 µM (active)
COc1ccc(-n2cnc3sc(-c4ccccc4)cc3c2=O)cc1,13% [at 2.29 µM],
COCCN1C(=O)C(=O)/C(=C(/O)c2cccc(OC)c2)C1c1ccc(C)o1 (stereo not given),,inactive
COC(=O)[C@H]1C[C@@H]1[C@H](NC(=O)Oc1ccc(F)cc1)c1ccccc1,,15.8 µM (active)
COc1ccccc1-c1c(C)oc2c(CN3CCN(CCO)CC3)c(O)ccc2c1=O,,inactive
CCc1ccccc1N1C(=O)c2cccc3c(N4CCOCC4)c([N+](=O)[O-])cc(c23)C1=O,,inactive
CC1(C)Cc2c(sc3nc(SCC(=O)NCc4ccccc4)n(-c4ccccc4)c(=O)c23)CS1,,3.55 µM (active)
